High-throughput results from PubChem.
Peg3 prom inh – Peg3 promoter-driven luciferase inhibitors, primary screen, cell-based, HeLa, luciferase luminescence; HeLa PEG-Prom luciferase reporter, overnight; inhibition, % at 20 µM; 360,000 tested, 1.7% active; AID 588405, 2011;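 active means inhibition of at least 50% at 20 µM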
KKLEB tox – cytotoxicity in KKLEB CF airway cells, primary screen, cytotoxicity control for CF NF-kB inhibitor project, cell-based, uHTS, fluorescence assay plates; 360,000 tested, 0.36% active; KKLEB CF airway cells viability, ATPlite luminescence, overnight; hits give low values; cells stimulated with P. aeruginosa culture filtrate; AID 602141, 2011; activity change (cytotoxicity), % at 5 µM;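 active means corrected activity change at or below -50% at 5 µM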
HIF-2a inh – HIF-2a reporter inhibitors, primary screen, luminescence, 786-0 RCC cells; 786-0 RCC cells HIF-2a reporter, luciferase luminescence, overnight; inhibition, % at 18.8 µM; 360,000 tested, 0.72% active; AID 624352, 2012;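 active means inhibition of the luminescence signal of 40% or more relative to plate controls, in a single-dose primary screen at 18.75 µM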
CF NFkB block – inhibitors of PAF-induced NF-kB signaling, primary screen, cell-based, GFP fluorescence, uHTS; inhibition, % at 5 µM; KKLEB NF-kB-GFP reporter, GFP fluorescence overnight; 360,000 tested, 0.86% active; AID 588850, 2011;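 active means at least 50% inhibition at 5 µM, scaled per plate between neutral and stimulator controls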;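 further: PAF is a Pseudomonas aeruginosa culture filtrate used as stimulus; plate controls were PAF-stimulated DMSO wells for no effect and unstimulated DMSO wells for full effect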
Shn3 3UTR inh – reduction of Shn3 3'UTR firefly luciferase signal, primary screen, Schnurri-3 inhibitor project, cell-based, Clone20 osteoblasts, set 2 | Clone20 osteoblast Shn3 3'UTR firefly luciferase, 24 h | inhibition, % at 12.5 µM | 360,000 tested, 0.52% active | AID 588674, 2011;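 active means mean inhibition of at least 75% with every replicate also reaching 75%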;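 further: 0% = median of neutral control wells and 100% = pilot-screen positive control compound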
* hit, by the source's call; / = not tested or not shown. In the library only some 2.6% were active in any assay of this set; here they are far more common.

SMILES	Peg3 prom inh	KKLEB tox	HIF-2a inh	CF NFkB block	Shn3 3UTR inh
Cc1nn(-c2ccccc2)c(N2CCCC2)c1/C=N/NC(=O)c1cc(-c2cccnc2)nc2ccccc12	46	-7	17	22	13
CCCc1ccc(C(=O)NNc2cc(Cl)ccc2Cl)cc1	-18	1	-23	6	90*
CC1=NN(c2cccc(C(=O)O)c2)C(=O)/C1=C\C=C\c1ccco1	-36	2	-18	6	-33
Cc1nc(NCCc2ccc(F)cc2)c(C#N)c(C)c1[N+](=O)[O-]	51*	12	-7	-2	-6
O=C(/C=C/Nc1cccc(F)c1)c1ccco1	-275	-2	-252	-3	-81
Cc1ccc(-c2nnn(CC(=O)Nc3nnc(C(C)C)s3)n2)cc1	4	8	0	2	5
O=S(=O)(c1ccc(Cl)cc1)n1ccc2cccnc21	20	-16	22	16	98*
COc1ccc(OCCCC(=O)OCC(=O)NNC(=O)c2ccc([N+](=O)[O-])cc2)cc1	11	14	0	-8	5
CC(=O)[C@@]1(O)CCC2C3CC[C@H]4C[C@@H](O)CC[C@]4(C)C3CC[C@@]21C (stereo partly drawn)	4	17	11	-22	-3
CCOC(=O)CC1CCCCN1C(=O)c1cc(COc2cccc3cnccc23)on1 (stereo not drawn)	11	-3	28	29	89*
O=C(NNC(=O)C(Cl)Cl)c1cnn(-c2ccccc2)c1C(F)(F)F	8	-2	12	-1	7
COc1ccc2c(-c3ccc(OCCN4CCCCC4)cc3)c(-c3ccccc3OC)sc2c1	92*	-22	-8	31	-1
CC(C)N(C(=O)[C@H]1C[C@H](CC(=O)NCCCN(C)C)C(=O)N2CCc3c([nH]c4cc(-c5ccco5)ccc34)[C@]12C)C(C)C	91*	-15	-30	40	-26
COc1ccc(CNC(=O)C(c2ccc(C)cc2)N(Cc2cccs2)C(=O)c2ccc3c(c2)OCCO3)cc1 (stereo not drawn)	63*	-94*	-67	100*	89*
CCSC1=C(C#N)C2(CCCCC2)C(C#N)C(=O)N1 (stereo not drawn)	54*	3	13	9	6
COc1cc(CNCCO)cc(Cl)c1OCc1ccc(Cl)cc1Cl	105*	-14	5	13	11
NC(Cc1ccccc1)c1csc(Nc2ccc(C(F)(F)F)cn2)n1 (stereo not drawn)	100*	3	5	1	21
COc1cc(-c2nnc(NC(=O)CCS(=O)(=O)c3ccccc3)o2)cc(OC)c1OC	-56	3	-10	3	-8
Cc1ccc(CNC(=O)CN2C(=O)c3ccccc3S2(=O)=O)cc1	2	3	-17	4	-10
O=C1C(Nc2ccc(O)cc2)=C/C(=N/S(=O)(=O)c2cccs2)c2ccccc21	106*	-65*	40*	93*	100*
COc1ccc(C(O)c2nc(-c3ccc(OC)c(OC)c3)cs2)cc1 (stereo not drawn)	-5	-8	-18	23	-19
CC1=C2C3OC(=O)C(C)C3CCC2(C)C=C(Br)C1=O (stereo not drawn)	3	-1	9	-15	-5
CNC1(C)[C@H]2CC[C@H](C2)C1(C)C (stereo partly drawn)	-6	-10	-3	-24	16
CCCCN(CC)C(=O)Cn1nc(Cc2ccncc2)c2ccccc2c1=O	17	-14	20	21	-2
O=C(Nc1nc(-c2ccccn2)cs1)C1COc2ccccc2O1 (stereo not drawn)	46	-13	-37	19	90*
SMILES	Peg3 prom inh	KKLEB tox	HIF-2a inh	CF NFkB block	Shn3 3UTR inh
CC(C)c1ccc(NC(=O)Nc2nc(C(N)COCc3ccccc3)cs2)cc1 (stereo not drawn)	110*	-5	26	-13	93*
O=C1C=C(N2CCCCC2)c2ccccc2C1=O	100*	-77*	46*	100*	46
Cc1ccc2[nH]c(-c3cccc(F)c3)cc(=O)c2c1	-183	-1	-120	40	-33
O=C(CN1C(=O)c2cccc([N+](=O)[O-])c2C1=O)NNC(=O)c1ccc(F)cc1	-9	-10	-6	-22	-16
C#CCn1cc[n+](CC(=O)N(C)C)c1	6	6	-6	-10	3
CC(=O)NC1C(O)OC(CO)C(O)C1O (stereo not drawn)	-7	9	9	-12	97*
COC(=O)[C@@]12C[C@@H](CC(=O)NCC3CCCCC3)C(=O)N(Cc3ccco3)C1=CCC(C)(C)C2	/	/	-22	/	/
CC(C)OC(=O)CSc1nnc(-c2ccccn2)n1N	6	8	19	0	/
CCCCCNCc1cccc(Br)c1	-2	-9	-29	7	14
O=[N+]([O-])c1cccc(COc2ccc(CN3CCCC3)cc2)c1	-214	-1	-189	-8	-64
COc1ccc(C2C(C(=O)NCCN3CCOCC3)c3ccccc3C(=O)N2C)cc1OC (stereo not drawn)	1	1	8	0	-8
Cc1cc(NC(=O)c2ccc3c(c2)OCCO3)ccc1NC(=O)c1ccco1	-197	-5	-175	16	-56
COc1cccc(CC(NC(C)=O)C(=O)NC2CCN(S(=O)(=O)c3ccc(NC(C)=O)cc3)CC2)c1OC (stereo not drawn)	-7	3	8	-7	-4
NC(=O)c1sc2nc3c(c(-c4cccnc4)c2c1N)CCC3	-1	10	-1	9	-3
O=c1ncn(-c2cccc(Cl)c2)c2ccccc12	18	-5	15	5	-6
O=C(CS(=O)c1ccc(C(F)(F)F)cc1[N+](=O)[O-])Oc1ccccc1 (stereo not drawn)	80*	-38	21	57*	-29
COc1ccc(C(CCNCc2ccc(N(C)C)cc2)c2ccccc2OC)cc1 (stereo not drawn)	60*	-8	18	19	3
O=C1Nc2ccccc2/C1=C\C(=O)c1ccccc1	65*	-14	12	17	65
CCC(C)[C@H](NC(=O)[C@@H]1Cc2c([nH]c3ccccc23)C2c3ccccc3C(=O)N21)C(=O)NCC1CCCO1 (stereo partly drawn)	-3	-2	10	-39	17
Cc1c(C(=O)Nc2ccc(F)c(F)c2)oc2ccc(S(=O)(=O)N3CCCCC3)cc12	64*	-3	22	-13	82
CSc1nc(=S)n(-c2ccccc2)c(C)c1C(C)=O	3	-14	-3	9	-68
CNCCCOc1ccc(Cl)cc1C(C)(C)C	68*	-22	4	18	19
Oc1nc(Nc2cccc(Cl)c2)sc1/C=C1\C=Nc2ccccc21	-10	-4	-108	-7	-19
O=C(C1CCN(c2ncnc3c2nc2n3CCCCC2)CC1)N1CCN(c2cccc(Cl)c2)CC1	60*	-9	27	-9	59
Cc1cc(C(=O)CSc2nc3ccccc3[nH]2)c(C)n1CC1CCCO1 (stereo not drawn)	102*	-28	-56	14	74
